The source of these data is PubChem BioAssay AID778 (Sanford-Burnham Center for Chemical Genomics, 2007).

Screen size: about 96,000 compounds; about 20,000 (21%) were called active. Not all results are given here. Values without a mark were called inactive.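 How the source made its calls: active means CYP2C19 inhibition above a set limit at 5 µM in the primary screen (cut at about 50% in these data); inactive means the rest.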

Cytochrome P450 2C19 (Homo sapiens), sequence (P33261 whole entry, looked up): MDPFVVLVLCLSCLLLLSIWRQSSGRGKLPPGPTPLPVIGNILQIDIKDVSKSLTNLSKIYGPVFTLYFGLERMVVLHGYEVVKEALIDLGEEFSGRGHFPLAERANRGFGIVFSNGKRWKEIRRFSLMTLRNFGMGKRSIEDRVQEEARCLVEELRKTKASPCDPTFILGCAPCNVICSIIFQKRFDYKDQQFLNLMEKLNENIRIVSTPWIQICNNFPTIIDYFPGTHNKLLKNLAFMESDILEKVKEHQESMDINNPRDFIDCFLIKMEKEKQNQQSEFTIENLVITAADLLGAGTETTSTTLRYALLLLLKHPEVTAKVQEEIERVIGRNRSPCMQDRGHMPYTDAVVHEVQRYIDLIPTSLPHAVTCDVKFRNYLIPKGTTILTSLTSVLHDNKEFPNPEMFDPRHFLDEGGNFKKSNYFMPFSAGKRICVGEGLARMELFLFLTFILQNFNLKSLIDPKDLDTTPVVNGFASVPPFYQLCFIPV

The experiment has as its target Cytochrome P450 2C19 (Homo sapiens) (UniProt P33261). In words: blockers of cytochrome P450 2C19 activity – biochemical, luminescence, ADME assay, primary screen (AID 778).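 Further: plate controls were negative control wells for no effect and 2.5 mM tranylcypromine positive control for full effect.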 The conditions noted are these: CYP2C19 Supersomes, luciferin-H EGE luminescence, 30 min; at 5 µM; stronger effect = higher value.
The term inhibition denotes the relative decrease from the control value, in per cent. As to `CCCCOc1ccc(CSC(=N)N)cc1[N+](=O)[O-]`, the inhibition was 16.6%.

As for `O=C(NCc1ccco1)C1CCCN(S(=O)(=O)c2cccc3nonc23)C1` (configuration not stated), the inhibition was 18.2%.

For `COc1cccc(NC(=O)C(C)Oc2ccccc2)c1` (configuration not stated), the inhibition was 79.9% (active).

For `COc1ccccc1-c1nnc(SCC(=O)Nc2cc(C)on2)o1`, the inhibition was -7.2%.

Take `CCOC(=O)C1CCN(C(=O)CSc2cc(=O)n(C)c3ccccc23)CC1`: the inhibition is 2.4%.

Turning to `O=S(=O)(N1CCOCC1)N1CCN(c2ccccc2F)CC1`, the inhibition is 61.1% (active).

For the molecule `O=C(O)c1ccc(F)c(S(=O)(=O)Nc2ccccc2)c1`, the inhibition was 7.1%.

`O=C(OC(C(=O)NC1CCCC1)c1ccc(F)cc1)c1ccno1` (configuration not stated): the inhibition was 8.1%.

On to `O=C(Cn1c(=S)nc2ccccn21)N1CCc2ccccc2C1`, for which the inhibition is 23.6%.

With `COC(=O)c1cc(NC(=O)CN2CCC(C(N)=O)(N3CCCCC3)CC2)cc(C(=O)OC)c1`, the inhibition is 14.3%.

On to `Cc1ccc(-n2c(Cc3cccs3)nnc2SCC(=O)OC(C)C)cc1`, for which the inhibition was 98.1% (active).

As to `COc1cc2c(cc1OC)C(c1ccc(C)o1)CC(=O)N2` (configuration not stated), the inhibition is -11%.

Regarding `CCOC(=O)C1CCN(Cc2coc3ccc(Cl)cc3c2=O)CC1`, the inhibition was 6.5%.

Consider `O=C(Nc1ccccc1[N+](=O)[O-])C1C(c2ccccc2)=C1c1ccccc1`, for which the inhibition was 18.5%.

`CCn1c(SCC(=O)Nc2ccc(S(=O)(=O)Nc3onc(C)c3C)cc2)nnc1-c1ccccc1`: the inhibition was 16.5%.

Regarding `Cc1cc(OC(=O)c2ccc(Cl)cc2)cc(=O)n1C`, the inhibition is -5.3%.

For `O=S1(=O)CCN2C(=N1)SC1=C2CCN(Cc2ccccc2)C1`, the inhibition was 48.1%.

As to `COc1ccccc1NC(=S)NC(=O)C(C)C`, the inhibition is 16.5%.

Turning to `O=C(c1ccco1)N1CCN(CC(=O)N(C2CCCCC2)C2CCS(=O)(=O)C2)CC1` (configuration not stated), the inhibition was -21.3%.

For `Cc1ccc(NC(=O)CN(C)S(=O)(=O)c2cnc[nH]2)cc1C`, the inhibition was 88.7% (active).

In the case of `O=c1[nH]c(-c2cccs2)nc2ccccc12`, the inhibition was 1.4%.

For `CC(=O)Oc1ccc(C(=O)Nc2nccs2)cc1`, the inhibition was 16.7%.

Turning to `CCOC(=O)c1sc(NC(=O)CCN2CCOCC2)c(C(=O)OCC)c1C`, the inhibition is 35.2%.

For `COc1ccc(Cn2c(C)c(C)c(C#N)c2NC(=O)Nc2ccc(F)cc2)cc1`, the inhibition was 4.4%.

For the molecule `Cn1cccc1C(=O)Nc1nccs1`, the inhibition is 8.5%.

Consider `Cc1nc(-c2ccccc2)sc1-c1nc(-c2ccccc2)ncc1S(=O)(=O)c1ccccc1`, for which the inhibition is 5.1%.

With `CCC(=O)Nc1cccc(NC(=O)CSc2nnc(-c3ccc(NS(C)(=O)=O)cc3)n2C)c1`, the inhibition was 23.6%.

In the case of `COc1ccc(Nc2oc(-c3ccccc3Cl)nc2C#N)cc1`, the inhibition was 1.2%.

`CNC(=O)c1ccc2nc(NC(C)=O)sc2c1`: the inhibition was 2.4%.

As to `COc1ccc(CNC(=O)C2CCN(S(=O)(=O)N3CCOCC3)CC2)cc1`, the inhibition is -11.9%.

Take `O=C(NCC1CCCO1)C(C(=O)c1ccccc1)n1cc(Cl)ccc1=O` (configuration not stated): the inhibition was -6.7%.

With `COc1ccccc1CNC(=O)Cn1cc2c(n1)CCCC2`, the inhibition is 20.5%.

With `CCOC(=O)C1CN(S(=O)(=O)c2ccc(F)cc2)C1`, the inhibition is 43.8%.

With `Cc1noc(/C=C/c2ccco2)c1S(=O)(=O)N1CCC(C(=O)N2CCc3ccccc32)CC1`, the inhibition is 24.1%.

As to `CN(C)c1cc[n+](Cc2ccccc2)cc1`, the inhibition is -3.4%.

For `O=C(Nc1ccccc1)c1ccc2nsnc2c1`, the inhibition was 18.4%.

Regarding `O=C(Nc1nnc(SCc2ccc(Cl)cc2Cl)s1)C1COc2ccccc2O1` (configuration not stated), the inhibition was 38.1%.

Turning to `c1ccc2c(c1)OCC(c1nn3cnnc3s1)O2` (configuration not stated), the inhibition was 74.8% (active).

Turning to `Cc1nn(C)c(Oc2ccccc2)c1CCNS(=O)(=O)c1ccc(F)cc1`, the inhibition was 96.7% (active).

With `S=c1[nH]nc2c3c4c(sc3ncn12)CCCC4`, the inhibition was -8.5%.

For the molecule `CCOc1ccc(Nc2nc(Cc3nnc(SCC(=O)c4ccc(C)cc4)o3)cs2)cc1`, the inhibition is 46.9%.

In the case of `Cc1ccc(C(=O)Nc2c(C#N)c(C)c(C)n2Cc2ccccc2)cc1`, the inhibition was 23.9%.

For the molecule `Cc1[nH]n(-c2cccc(Cl)c2)c(=O)c1/C=N/n1c(C)nc2ccccc2c1=O`, the inhibition was 20.6%.

With `CCC(C)(C)n1nnnc1C(c1cccs1)N1CCN(Cc2ccccc2)CC1` (configuration not stated), the inhibition is 61.8% (active).

As for `CCCn1c(SCC(N)=O)nnc1C(C)C`, the inhibition is -9.9%.

Turning to `O=C(O)CC(c1ccccc1)n1cnnn1` (configuration not stated), the inhibition is -12.4%.

For the molecule `Cn1c(NN)nc2sc3c(c2c1=O)CCC3`, the inhibition is 78.4% (active).

`CCOc1cc(C2C(C(=O)OC)=CN(C3CCCC3)C=C2C(=O)OC)cc(Br)c1O`: the inhibition was -1.9%.

With `COc1ccc(Nc2cc(=O)oc3ccccc23)cc1`, the inhibition is 17.7%.

Regarding `COc1ccc(NC(=O)ON=C2c3ccccc3-c3ccccc32)cc1`, the inhibition was 11.6%.

Take `O=C(Nc1ccccc1-c1nnn(CC(=O)N2CCN(c3ccccc3)CC2)n1)c1cccs1`: the inhibition is 47.5%.

With `CCCCNC(=O)C1CCCNC1=O` (configuration not stated), the inhibition is -19%.

As to `COc1cccc(-c2nnc(N(C)C(=O)c3ccno3)s2)c1`, the inhibition is 11.1%.

In the case of `Cc1nn(C)c(C)c1S(=O)(=O)N1CCc2ccccc21`, the inhibition is 43.3%.

Turning to `CN(C(=O)c1ccno1)c1nnc(-c2cccnc2)s1`, the inhibition was -0.7%.

On to `CSc1ccc(-c2c(C#N)c(N)nc3c2c(C)nn3-c2ccccc2)cc1`, for which the inhibition is 4.1%.

`c1ccc(Nc2n[nH]nc2-c2ccccc2)cc1`: the inhibition is 84.7% (active).

As for `O=C(C(Cc1ccccc1)n1cccc1)N1CCN(C2CCCCC2)CC1` (configuration not stated), the inhibition is 98.1% (active).

Turning to `CCC(=O)Nc1ccccc1N1CCN(S(C)(=O)=O)CC1`, the inhibition was 10.6%.

As to `CC(C)c1ccc(/C=C/C(=O)NNC(=O)c2cccnc2)cc1`, the inhibition is 1.1%.

Regarding `O=C(Nc1cc2c3c(c1)C1CCCC1CN3CC1CCCC21)c1ccc([N+](=O)[O-])cc1` (configuration not stated), the inhibition is 28.2%.

On to `Cc1ccc(C(=O)Nc2nnc(-c3ccncc3)s2)o1`, for which the inhibition is 27%.

For the molecule `CCOC(=O)c1oc2ccccc2c1NC(=O)c1cccs1`, the inhibition was 5.8%.

In the case of `O=C(NCc1ccco1)C1CCCN(S(=O)(=O)c2cnc[nH]2)C1` (configuration not stated), the inhibition is 55.3% (active).

For the molecule `COc1ccc(C2OC(=O)CC2C(=O)NC(C)C)cc1` (configuration not stated), the inhibition was 19.5%.

Turning to `Cc1nnc(NC2=NCCCCC2)o1`, the inhibition was -3.5%.

On to `CCOC(=O)N1CCC(NC(=O)C(C)n2c3ccccc3c3cnn(C)c(=O)c32)CC1` (configuration not stated), for which the inhibition is 5.1%.

In the case of `CCCCn1nnnc1NCc1cc(OC)c(OC)c(OC)c1`, the inhibition was 79.8% (active).

`CO/N=C(/CS(=O)(=O)c1ccc(Br)cc1)c1ccc(OC)cc1`: the inhibition is 100% (active).

Consider `C=CCOc1ccc(/C=N/n2cncn2)cc1OC`, for which the inhibition was 96.6% (active).

As to `CCOC(=O)Cn1c(=O)oc2cc(S(=O)(=O)N(C)Cc3ccco3)ccc21`, the inhibition is 14.9%.

In the case of `CCOC(=O)CSc1nc2c(c(=O)n(C)c(=O)n2C)n1Cc1ccccc1F`, the inhibition was 63.1% (active).

Turning to `Cc1c2cn[nH]c(=O)c2c(C)n1Cc1ccc(F)cc1`, the inhibition is 48.3%.

`COc1cc2[nH]c(=O)n(CCC(=O)NC3CCN(Cc4ccccc4)CC3)c(=O)c2cc1OC`: the inhibition is -19%.

Take `COc1ccc(S(=O)(=O)Nc2ccc3c(c2)OCO3)cc1Cl`: the inhibition is 100% (active).

On to `CCOC(=O)C1=C(C)NC2=C(C(=O)CC(C)(C)C2)C1c1ccsc1` (configuration not stated), for which the inhibition was 50.4% (active).

Take `O=C1CC(c2ccccc2)CC(O)=C1C=NCCN1CCOCC1` (configuration not stated): the inhibition was 0.2%.

For `CCOc1ccc(C(=O)NC2CCN(S(=O)(=O)CC)CC2)cc1`, the inhibition is 9.1%.

Turning to `COc1ccc(CCN2C(=O)c3[nH]nc(-c4ccccc4O)c3C2c2ccc(C)cc2)cc1OC` (configuration not stated), the inhibition was 21.1%.

With `CC1Cc2ccccc2N1C(=O)c1cc2sccc2n1Cc1ccccc1` (configuration not stated), the inhibition is 25.4%.

In the case of `N#Cc1c(N)nc2c3c(sc(=N)c2c1N)NC(=O)CC3c1ccccc1Cl` (configuration not stated), the inhibition was -0.8%.

For `CN1C2CCC1/C(=C\c1ccccc1Cl)C(=O)/C2=C\c1ccccc1Cl`, the inhibition was -12.1%.

On to `COC(=O)c1cc(OC)c(OC)cc1NC(=O)C1CCCO1` (configuration not stated), for which the inhibition was 23.5%.

As to `CC(=O)c1c(N2CCOCC2)nc(=S)n(-c2cc(C)ccc2C)c1C`, the inhibition is -10.5%.

Regarding `CC1CC(C)CN(CC(=O)N2c3ccccc3CCc3ccccc32)C1` (configuration not stated), the inhibition was 24.7%.

Consider `Cc1ccc(C)n1C(Cc1ccccc1)C(=O)O` (configuration not stated), for which the inhibition is 8.1%.

As for `Cc1nnc(NCCO)c2ccccc12`, the inhibition is 7.5%.

As for `CN(C)c1nc2n(c(=O)n1)CCO2`, the inhibition was -6%.

Regarding `COC(=O)c1sccc1N/N=C(\C)c1ccc(F)c(Cl)c1`, the inhibition was -0.3%.

On to `O=C(NC(=O)c1ccccc1)NC(=O)c1ccccc1`, for which the inhibition is 21.7%.

For the molecule `COC(=O)c1ccc(OC(=O)c2nn(C)cc2Cl)c(OC)c1`, the inhibition is 67.9% (active).

Take `CCOC(=O)N1CCC(NC(=O)c2cnn3ccccc23)CC1`: the inhibition is 5.9%.

For the molecule `O=C(CCCN1C(=O)c2ccccc2C1=O)Oc1ccc(Cl)cc1`, the inhibition is 14.2%.

For `Cc1ccc(S(=O)(=O)NCC(=O)N(CC(=O)NC2CCCCC2)Cc2ccco2)cc1`, the inhibition was 15.5%.

Regarding `Cc1[nH]n(-c2cccc(Cl)c2)c(=O)c1-c1ccc(Cl)cc1`, the inhibition is -13.5%.

Take `O=C(O)COc1ccc(-c2nccc(-c3cccs3)n2)cc1`: the inhibition was -9.2%.

Regarding `Cc1ccc(Nc2nc(C)cc(C)c2C(N)=O)cc1`, the inhibition was 7.6%.
